Only some compounds are listed: those with a hit (about 2.8% of all), similar ones and a draw of the others.
CDK5 inh – blocks human CDK5/p35 kinase activity | 0.01% of 330,000 active | Recombinant CDK5/p35, ADP-Glo luminescence, 60 min | Q00535+Q15078 | inhibition, % at 10 µM;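 active means highest replicate inhibition of at least 50% and at least 75% of replicates reaching 50%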;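 further: plate controls were DMSO neutral control for no effect and GW8510 at 10 µM for full effect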
PvdQ inh – blocks Pseudomonas aeruginosa PvdQ acylase activity | 0.063% of 340,000 active | AID 488965 | inhibition, % at 10 µM | purified PvdQ acylase, fluorescence plate reader; in the data active means inhibition above about 30%, passing the limit was not always enough;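 further: 0% = vehicle neutral wells and 100% = reference inhibitor wells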
FGF22 binding – binders of recombinant human FGF22 by thermal shift | SYPRO orange fluorescence; percent of sucrose octasulfate shift, DMSO zero | 1.5% of 340,000 active | activity (Tm shift, normalised), % at 9.99 µM | Q9HCT0;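 active means mean Tm shift, scaled 0 neutral to 100 positive control, at about 1.3% or above, every replicate too, limit read from the data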
PglD inh – PglD (C. jejuni) enzyme inhibition. purified PglD enzyme, DTNB colorimetric CoA detection. AID 602405. inhibition, % at 12.5 µM. 0.098% of 360,000 active; in the data active means inhibition above about 16%, passing the limit was not always enough
SIRT5 inh – inhibitors of human sirtuin-5 desuccinylase | inhibition, % at 15 µM | Q9NXA8 | Purified SirT5, succinyl-peptide AMC, trypsin-coupled fluorescence | 1.1% of 330,000 active; in the data active means inhibition above about 15%
Target sequence (Q9NXA8 whole entry, looked up): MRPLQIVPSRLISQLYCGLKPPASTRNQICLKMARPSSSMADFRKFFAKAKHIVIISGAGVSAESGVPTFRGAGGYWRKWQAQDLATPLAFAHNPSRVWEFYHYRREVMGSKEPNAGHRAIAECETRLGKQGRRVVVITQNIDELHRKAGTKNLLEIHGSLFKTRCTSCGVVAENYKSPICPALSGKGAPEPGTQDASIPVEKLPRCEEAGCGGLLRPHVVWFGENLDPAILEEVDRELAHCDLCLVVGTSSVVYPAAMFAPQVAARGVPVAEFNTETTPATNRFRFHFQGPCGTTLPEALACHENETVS
dFosB activator – activators of mouse delta FosB homodimer; P13346; purified delta FosB, TAMRA-CDK5 oligo fluorescence polarization; percent of positive-control signal above neutral wells; activation, % at 25 µM; 0.99% of 340,000 active; AID 493131;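 active means mean activation above about 17%, with every replicate also reaching it, limit read from the data, passing the limit was not always enough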
Active calls of the source: *; nt = no result given.

SMILES	CDK5 inh	PvdQ inh	FGF22 binding	PglD inh	SIRT5 inh	dFosB activator
OC[C@@H]1[C@H](c2ccccc2)C2(CN(Cc3ccccc3)C2)N1Cc1ccncc1	nt	nt	nt	nt	0	nt
Cc1ccc(S(=O)(=O)NC(C)(C)CN2CCC(Cc3ccccc3)CC2)cc1	1	-6	44*	3	0	-3
O=C(Cn1nnc(-c2ccccc2F)n1)NCCc1ccccc1	1	-8	0	-2	-1	-13
CN(C)c1ncc(S(=O)(=O)c2ccccc2)c(-c2ccccc2Cl)n1	-2	-7	nt	-6	nt	-16
CCOC(=O)N1CCN(C(=O)C2CCC(=O)N(Cc3cccc(C(F)(F)F)c3)C2)CC1 (stereo not drawn)	0	-15	0	-2	21*	6
CSc1ccc(/C=C/C(=O)OCC(=O)NC2CCCC2)cc1	nt	nt	0	0	nt	nt
O=C(C[C@@H]1C=C[C@@H](NC(=O)C2CC2)[C@@H](CO)O1)NC1CCC1	nt	nt	0	nt	-2	nt
NC(N)=NN=C1c2ccccc2-c2ccccc21	0	-13	0	7	-3	-20
O=C(NC1CCCCC1c1ccccc1)c1ccccc1 (stereo not drawn)	-1	-8	44*	nt	nt	-11
OC[C@H]1Nc2ccc(-c3cccc(F)c3)cc2[C@@H]2[C@H]1CCN2Cc1ccc(F)cc1	nt	nt	-1	2	8	nt
CN1/C(=C\C=O)C(C)(C)c2ccccc21	-1	3	0	nt	nt	23*
O=C1c2ccccc2/C(=C\c2ccc(Br)nc2)N1c1ccccc1	nt	nt	43*	nt	nt	nt
COC(=O)[C@@]12C[C@@H](CC(=O)NCCCN3CCCC3=O)C(=O)N(Cc3ccccc3)C1=CCC(C)(C)C2	nt	nt	0	nt	-1	nt
O=C(c1ccc(Cl)cc1[N+](=O)[O-])N1CCc2ccccc2C1	-4	-6	43*	nt	1	0
COc1ccc(NC(=O)N/C=C/c2ccco2)cc1	0	5	43*	-2	1	-4
C[C@H]1CN([C@@H](C)CO)S(=O)(=O)c2ccc(C#CC3CC3)cc2O[C@@H]1CN(C)Cc1ccccc1	nt	nt	-1	1	-2	nt
CO[C@@H]1CN(C)C(=O)c2cc(NC(=O)Nc3c(C)noc3C)ccc2OC[C@H](C)N(C)C[C@H]1C	nt	nt	0	4	-6	nt
Cc1noc(C)c1NC(=O)Nc1ccc2c(c1)CC(=O)N([C@H](C)CO)C[C@@H](C)[C@H](CN(C)C(=O)Nc1ccccc1)O2	nt	nt	0	1	1	nt
CC(=O)Nc1ccc(NC(=O)c2cccc(-c3cc4ccccc4oc3=O)c2)cc1	-1	-13	0	0	5	5
O=C(O)CCNC(=O)c1ccc(NC(=O)C(c2ccccc2)c2ccccc2)cc1	-2	-15	0	-5	57*	-4
CCCNC(=O)c1ccc(C2SCC(=O)N2Cc2ccccc2)cc1 (stereo not drawn)	-2	-12	44*	nt	0	-8
CCc1noc(C)c1C(=O)OCC(=O)NCc1ccc(Cl)cc1	14	7	0	-1	18*	-6
CCN(CC)C(=O)C1=C(C)N(Cc2ccccc2)C(=O)C(CC(=O)NC2CC2)C1 (stereo not drawn)	nt	nt	44*	0	nt	nt
C[C@H]1CN([C@@H](C)CO)C(=O)c2cccc(NS(=O)(=O)c3cn(C)cn3)c2O[C@@H]1CN(C)Cc1ccc(C(=O)O)cc1	nt	nt	0	-7	-1	nt
NC(=O)C1CCN(CC(=O)NC2CCCc3ccccc32)CC1 (stereo not drawn)	1	-11	nt	nt	4	0
SMILES	CDK5 inh	PvdQ inh	FGF22 binding	PglD inh	SIRT5 inh	dFosB activator
O=C(COC(=O)c1cccnc1Cl)c1ccc(F)cc1	0	-1	43*	nt	-2	-12
Cc1noc(C)c1NC(=O)N(C)C[C@@H]1Oc2ccc(NC(=O)Nc3cccc4ccccc34)cc2C(=O)N([C@H](C)CO)C[C@@H]1C	nt	nt	0	4	4	nt
O=C(Nc1ccc(N2CCN(C(=O)c3ccco3)CC2)cc1)c1ccccc1	0	-6	0	nt	19*	-15
COC(=O)[C@]1(C)N[C@H](CN(C)C(=O)c2ccccc2)[C@@H]2C(=O)N(C)C(=O)[C@@H]21	14	2	0	4	34*	-4
Cc1ccc(-c2nc3c(Cl)cc(C(F)(F)F)cn3c2Cc2cccc(F)c2)cc1	nt	nt	0	-1	22*	nt
COc1ccc(CN=C2NN=C(c3cccc(OC)c3)CS2)cc1	-1	-1	43*	nt	4	-6

Assay outcomes deposited in PubChem BioAssay by Broad Institute.
